Reference: PubChem BioAssay AID449762 (Southern Research Specialized Biocontainment Screening …, 2010)
Values joined by “and” are separate entries in the source; they are usually repeats but may differ in a detail not shown here. Identical values can stand only once. Out of some 330,000 compounds screened, about 1,900 (0.58%) were called active. Not shown: some 4% with an inconclusive outcome. Only a sample is shown. Measured potencies and affinities stand elsewhere. Values without a mark were called inactive. No stated cut-off is given here; in the data, inconclusive means inhibition above about 70% without an active follow-up result; inactive means below that.

Assay: M. tuberculosis growth inhibition, HTS (AID 449762);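 further: bacterial growth assessed after seven days of incubation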
Conditions: M. tuberculosis H37Rv growth inhibition, 7H9 media; at 25 µM; stronger effect = higher value

For `COc1ccc(-c2noc(C3CCCN(S(=O)(=O)c4ccc(C)c(Cl)c4)C3)n2)cc1OC` (stereo unspecified), which inhibition is on record?
The inhibition was -3.19%.

For `CCCC(C)NC(=O)COc1ccc(S(=O)(=O)c2ccc(OCC(=O)NC(C)CCC)cc2)cc1` (stereo unspecified), which inhibition is on record?
The inhibition was -8.03%.

For `O=C(Nc1cccnc1)C1CCN(S(=O)(=O)c2ccc(Cl)cc2)CC1`, which inhibition is on record?
The inhibition was 0.94%.

With `CSCCC(NC(=O)CCC(=O)OC1CC[C@H]2[C@@H]3CC[C@H]4CC(=O)CC[C@]4(C)[C@H]3CC[C@]12C)C(=O)O` (stereo partly specified) as the compound, how does the inhibition read?
Its inhibition is 2.77%.

Which inhibition does the source give for `CCOC(=O)c1c(NC(=O)CSc2nnc(C)s2)sc2c1CCC(CC)C2` (stereo unspecified) here?
Its inhibition is -2.5%.

For `COC(=O)C1=C(N)OC2=C(C(=O)CC(C)(C)C2)C1c1ccccc1OCC#N` (stereo unspecified), which inhibition is on record?
Its inhibition is 4.16%.

Which inhibition does the source give for `Cc1ccc(NC(=O)C2CCCN(c3ncccn3)C2)c(C)c1` (stereo unspecified) here?
Its inhibition is 7.16%.

With `CCCc1ccc2oc(C(=O)N(C)Cc3cnccn3)c(C)c2c1` as the compound, how does the inhibition read?
Its inhibition is -5.84%.

Which inhibition does the source give for `CCCc1ccc2oc(C(=O)N(C)Cc3ccn[nH]3)c(C)c2c1` here?
Its inhibition is 4.45%.

Which inhibition does the source give for `Cc1cc(C)c(NC(=O)CSc2nnc(CN3CCOCC3)n2C)c(C)c1` here?
The inhibition was -5.19%.

With `Cc1cccc(NC(=O)CSc2nnc(Cc3ccccc3)o2)c1` as the compound, how does the inhibition read?
The inhibition was 9.03%.

With `Cc1ccc(NC(=O)CSc2nnc(Cc3ccccc3)o2)cc1` as the compound, how does the inhibition read?
Its inhibition is -3.22%.

Which inhibition does the source give for `O=C(COC(=O)CCC(=O)c1ccc(F)cc1)NC1CCCCC1` here?
The inhibition was -5.44%.

With `CC1(C)NC(C(=O)O)Cc2c1[nH]c1ccccc21` (stereo unspecified) as the compound, how does the inhibition read?
The inhibition was -1.33%.

With `CC12CCC(=O)N1C(C(=O)O)Cc1c2[nH]c2ccccc12` (stereo unspecified) as the compound, how does the inhibition read?
Its inhibition is 6.77%.

Which inhibition does the source give for `CC1Cc2ccccc2N1CC(=O)Nc1cccc(S(N)(=O)=O)c1` (stereo unspecified) here?
Its inhibition is 3.61%.

For `CCOc1ccc(CCNC(=O)c2nn(C)c3c2CS(=O)(=O)c2ccccc2-3)cc1OCC`, which inhibition is on record?
The inhibition was 3.57%.

With `O=C(NC1=NCCS1)C1CCN(S(=O)(=O)c2cc([N+](=O)[O-])ccc2Cl)CC1` as the compound, how does the inhibition read?
The inhibition was -7.02%.

For `O=C(NC1CC1)C1CCN(S(=O)(=O)c2cc([N+](=O)[O-])ccc2Cl)CC1`, which inhibition is on record?
Its inhibition is -3.67%.

For `CCN(Cc1cnn(C)c1)C(=O)c1cc(COc2cc(C)c(Cl)c(C)c2)on1`, which inhibition is on record?
The inhibition was 10%.

With `CC(=O)c1cccc(OCc2cc(C(=O)N(C)CCc3cnn(C)c3)no2)c1` as the compound, how does the inhibition read?
Its inhibition is 1.92%.

For `COc1ccc(Cl)cc1Nc1cc(C)nc2nc(C)nn12`, which inhibition is on record?
The inhibition was 2.13%.

For `OC(CN1CC=C(/C=C/c2ccc(Br)cc2)CC1)c1ccccc1` (stereo unspecified), which inhibition is on record?
Its inhibition is 10.3%.

Which inhibition does the source give for `COc1ccc(/C=C/C2=CCN(C)CC2)cc1` here?
The inhibition was -5.45%.

With `Cc1cc(C(=O)NCC(=O)Nc2c(C)cccc2C)c2ccccc2n1` as the compound, how does the inhibition read?
Its inhibition is -6.3%.

For `O=C(NCCCN1CCOCC1)C1CCN(S(=O)(=O)c2ccccc2)CC1`, which inhibition is on record?
The inhibition was -0.05%.

Which inhibition does the source give for `O=C(N/N=C/c1ccc(-c2ccc(S(=O)(=O)Nc3ncccn3)cc2)o1)c1cc2ccccc2cc1O` here?
The inhibition was -7.05%.

For `CCCOc1ccc(C(=O)N/N=C/c2ccc(-c3ccc(S(=O)(=O)Nc4ncccn4)cc3)o2)cc1`, which inhibition is on record?
The inhibition was 7.99%.

For `CCC1CCC(C(=O)NNC(=O)OC)CC1` (stereo unspecified), which inhibition is on record?
Its inhibition is -7.14%.

With `COc1cccc(Nc2nnc(SCC(=O)Nc3sccc3C(N)=O)s2)c1` as the compound, how does the inhibition read?
Its inhibition is 0.87%.

With `Cc1ccc(-c2c[n+](CC(=O)Nc3c(C)cccc3C)c3n2CCC3)cc1` as the compound, how does the inhibition read?
Its inhibition is 11.9%.

With `Cc1ccc(NC(=O)C[n+]2cc(-c3ccccc3)n3c2CCC3)cc1` as the compound, how does the inhibition read?
The inhibition was 5.89%.

For `Cn1c(NC(=O)C[n+]2cc(-c3ccc(Cl)cc3)n3c2CCC3)cc(=O)n(C)c1=O`, which inhibition is on record?
Its inhibition is -2.19%.

For `COc1ccc(C(=O)C[n+]2cc(-c3ccc(OC)cc3)n3c2CCCC3)cc1`, which inhibition is on record?
The inhibition was 5.06%.

For `Cc1ccc(C(=O)C[n+]2cc(-c3ccccc3)n3c2CCCCC3)cc1`, which inhibition is on record?
The inhibition was 2.54% and -2.93%.

With `Cc1ccc(-c2c[n+](CC(=O)c3cccs3)c3n2CCC3)cc1` as the compound, how does the inhibition read?
Its inhibition is -3.4%.

For `Cc1c(C(=O)N2CCOCC2)cc(C(C)(C)C)n1-c1ccccc1`, which inhibition is on record?
The inhibition was -3.73%.

With `O=C(OCCNc1nc(-c2ccccc2)nc2ccccc12)c1cccnc1` as the compound, how does the inhibition read?
The inhibition was 10.2%.

With `COc1ccccc1NC(=O)CN1CCN(C(=O)C2CCCO2)CC1` (stereo unspecified) as the compound, how does the inhibition read?
The inhibition was -18.2%.

Which inhibition does the source give for `NC(=O)CSc1nnc(-c2cc(-c3cccs3)nc3ccccc23)o1` here?
The inhibition was 5.91%.

Which inhibition does the source give for `Cc1sc(NC(=O)CN2CCCC2)nc1-c1ccc2c(c1)CCN2C(=O)c1cccc(F)c1` here?
The inhibition was 9.15%.

Which inhibition does the source give for `CN(C)C(=N)c1n[nH]nc1SCc1ccc(Cl)c(Cl)c1` here?
The inhibition was -2.06%.

Which inhibition does the source give for `CCOc1ccc(N2C(=O)c3ccc(C(=O)OCc4c(C)noc4C)cc3C2=O)cc1` here?
The inhibition was -11.4%.

For `CCCN(CC1CC1)C(=O)COC(=O)c1oc2ccc(OCC)cc2c1C`, which inhibition is on record?
The inhibition was 2.37%.

With `COc1ccc(CNC(=O)c2cc(C3CC3)on2)cc1` as the compound, how does the inhibition read?
The inhibition was 8.82%.

With `O=C(c1ccc(Br)o1)N1CCc2ccccc21` as the compound, how does the inhibition read?
Its inhibition is -3.15%.

With `O=C(NC(=S)N1CCc2ccccc21)c1ccccc1Br` as the compound, how does the inhibition read?
The inhibition was 6.29%.

For `CC(OC(=O)c1cccnc1Cl)C(=O)Nc1ccc2c(c1)OCO2` (stereo unspecified), which inhibition is on record?
The inhibition was 0.24%.

With `C=CCOc1cccc(C2C(C(=O)c3ccco3)=C(O)C(=O)N2CCN(CC)CC)c1` (stereo unspecified) as the compound, how does the inhibition read?
The inhibition was -1.23%.

Which inhibition does the source give for `CCCOC(=O)c1cc(-c2ccc(C=O)o2)ccc1Cl` here?
Its inhibition is 9.94%.

For `CCOC(=O)c1ccc(-c2ccc(C=O)o2)cc1`, which inhibition is on record?
The inhibition was 12.7%.

With `CC(C)(C)NC(=O)COC(=O)c1ccc(S(=O)(=O)N2CCCC2)cc1` as the compound, how does the inhibition read?
Its inhibition is 5.11%.

With `CN(C)CCCN1C(=O)c2cccc3c([N+](=O)[O-])ccc(c23)C1=O` as the compound, how does the inhibition read?
Its inhibition is 36.5%.

With `Cc1nnc(N2C(=O)c3cccc4c([N+](=O)[O-])ccc(c34)C2=O)s1` as the compound, how does the inhibition read?
Its inhibition is -2.32%.

Which inhibition does the source give for `Cc1ccc(S(=O)(=O)NCC(=O)OCC(=O)Nc2cccc(S(=O)(=O)NC3=NCCCCC3)c2)cc1` here?
Its inhibition is 7.74%.

Which inhibition does the source give for `COCCn1cnnc1SCC(=O)Nc1cccc(S(=O)(=O)N(C)c2ccccc2)c1` here?
Its inhibition is -4.95%.

Which inhibition does the source give for `COc1cc(OC)c(C(=O)Nc2cccnc2)cc1OC` here?
Its inhibition is 3.08%.

With `CN(C)c1ncc(S(=O)(=O)c2ccccc2)c(N)n1` as the compound, how does the inhibition read?
The inhibition was -5.65%.

With `CN1CCN(C2=Cc3ccccc3Sc3cc(F)ccc32)CC1` as the compound, how does the inhibition read?
Its inhibition is -12.7%.

For `CN1CCN(c2ccc(F)cc2N)CC1`, which inhibition is on record?
Its inhibition is -0.88%.

With `CCOc1ccc(S(=O)(=O)NCCC(=O)N2CCC(Cc3ccccc3)CC2)cc1` as the compound, how does the inhibition read?
The inhibition was 44.3%.

Which inhibition does the source give for `CCN(CC)S(=O)(=O)c1ccc(N2CCN(CCO)CC2)nc1` here?
The inhibition was -5.66%.

With `Cc1nc2ccc(NC(=O)c3cc([N+](=O)[O-])cc([N+](=O)[O-])c3Cl)cc2s1` as the compound, how does the inhibition read?
The inhibition was 38.8%.

Which inhibition does the source give for `Cc1nc2ccc(NC(=O)c3ccc([N+](=O)[O-])cc3)cc2s1` here?
The inhibition was 3.43%.

Which inhibition does the source give for `COc1ccc(S(=O)(=O)N2CCN(CC(=O)Nc3ccccc3Cl)CC2)cc1` here?
Its inhibition is -4.47%.

With `CN(C)C1(CNC(=O)c2ccc(NS(=O)(=O)c3ccc(Cl)c(Cl)c3)cc2)CCCCC1` as the compound, how does the inhibition read?
Its inhibition is -3.67%.

With `CN(C)C1(CNC(=O)Nc2ccccc2)CCCCC1` as the compound, how does the inhibition read?
Its inhibition is 3.43%.

Which inhibition does the source give for `CCc1cc2c(=O)n(CC(=O)NCCc3ccc(OC)c(OC)c3)cnc2s1` here?
The inhibition was -7.38%.

With `CCN(CC)C(=O)CN(c1cccc(Br)c1)S(C)(=O)=O` as the compound, how does the inhibition read?
The inhibition was -7.74%.

With `COC(C/C=C/[C@H](O)[C@@H](C)OCc1ccccc1)OC` as the compound, how does the inhibition read?
The inhibition was -3.21%.

With `O=C(C1=C[C@H](c2csc3ccccc23)C[C@H](OCc2ccc(CO)cc2)O1)N1CCN(Cc2ccc3c(c2)OCO3)CC1` as the compound, how does the inhibition read?
The inhibition was 21.8%.

With `O=C(C1=C[C@H](c2csc3ccccc23)C[C@H](OCCCCO)O1)N1CCN(Cc2ccc3c(c2)OCO3)CC1` as the compound, how does the inhibition read?
The inhibition was 59.9%.

With `Cc1ccc(/C=C/C(=O)O)cc1S(=O)(=O)N1CCc2ccccc21` as the compound, how does the inhibition read?
Its inhibition is -1.47%.

Which inhibition does the source give for `C/C(=N\NC(=O)c1sccc1C)c1cccnc1` here?
The inhibition was -1.12%.

Which inhibition does the source give for `CCN1CC(CN(C)Cc2nc(COc3ccccc3)no2)CC1=O` (stereo unspecified) here?
The inhibition was 2.85%.

Which inhibition does the source give for `C[C@@H](NCCc1ccc(O)cc1)[C@@H](O)c1ccc(O)cc1` here?
The inhibition was -1.64%.

For `C[C@H](NCCc1ccc(O)cc1)[C@H](O)c1ccc(O)cc1`, which inhibition is on record?
Its inhibition is 1.5%.

For `CCCCNC(=O)c1c(CSc2ccc(Cl)cc2)noc1C(=O)NCc1ccccc1`, which inhibition is on record?
Its inhibition is 8.53%.

Which inhibition does the source give for `CC(C)(C)c1[nH]nc2c1C(Cc1ccccc1)C(C#N)=C(N)O2` (stereo unspecified) here?
The inhibition was -0.95%.

For `COc1ccccc1Nc1ccc(C(=O)NC2CCCCC2)cn1`, which inhibition is on record?
The inhibition was -2.47%.

Which inhibition does the source give for `C/C(=N\NC(=O)COc1ccc(C)cc1[N+](=O)[O-])c1cccs1` here?
The inhibition was 2.03%.

With `C/C(CC(=O)NC(C)(C)C)=N\NC(=O)COc1ccc(C)cc1Br` as the compound, how does the inhibition read?
The inhibition was 2.95%.

Which inhibition does the source give for `Cc1ccsc1C(=O)OCC(=O)NCc1ccccc1` here?
Its inhibition is -4.47%.

For `COc1cccc(/C=C2\SC(=S)N(CCCC(=O)NC3=NCCS3)C2=O)c1`, which inhibition is on record?
Its inhibition is 2.44%.

With `Cc1cc(C=C2C(=O)N(C)C(=S)N(C)C2=O)c(C)n1C1CCCCC1` as the compound, how does the inhibition read?
Its inhibition is -5.32%.

For `Cc1cc(C=C2C(=O)N(C)C(=S)N(C)C2=O)c(C)n1C1CCCC1`, which inhibition is on record?
Its inhibition is 64.7%.

For `CCOC(=O)C1CCN(S(=O)(=O)c2ccc(-c3cc(C(F)(F)F)n(C)n3)s2)CC1`, which inhibition is on record?
Its inhibition is -4.16%.

For `Cc1cnc(C(=O)Nc2cccc3ncccc23)cn1`, which inhibition is on record?
Its inhibition is -2.6%.

For `Cc1c(C)c(C)c(CO/N=C/c2cccs2)c(C)c1C`, which inhibition is on record?
Its inhibition is -0.39%.

With `COc1cc(NCCCCCCCN)c2ncccc2c1` as the compound, how does the inhibition read?
Its inhibition is 7.02%.

Which inhibition does the source give for `COc1cc(NC(C)CCCN)c2ncccc2c1Oc1ccccc1` (stereo unspecified) here?
The inhibition was -3.95%.
